Activity calls are given as the source filed them.
Columns and labels:
[1] = A549 cell viability effects, profiling panel, calcein-AM fluorescence, 48 h, basal (AID 1162); conditions: higher = more signal
[2] = adipocyte viability effects, profiling panel, cell-based, 3T3-L1 adipocytes, calcein-AM fluorescence, 48 h, basal (AID 1163); conditions: 3T3-L1 adipocytes viability, higher = more signal
[3] = HepG2 cell viability effects, profiling panel, calcein-AM fluorescence, 48 h, basal (AID 1164); conditions: higher = more signal
[4] = MM1S cell viability effects, profiling panel, calcein-AM fluorescence, 48 h, basal (AID 1165); conditions: higher = more signal;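 note: viability of MM1S multiple myeloma cells under basal unstimulated conditions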
[5] = basal RPMI8226 viability, no added stimulus, profiling panel, cell-based, calcein-AM fluorescence, 48 h, PK04 Diversity Set (AID 1166); conditions: RPMI8226 myeloma viability, higher = more signal;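 note: cells grown under basal conditions without added stimulus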
[6] = basal HepG2 mitochondrial membrane potential changes, profiling panel, cell-based, JC-1 fluorescence, 24 h, 100 nL compound (AID 1167); conditions: higher = more signal
[7] = basal 3T3-L1 adipocyte mitochondrial potential changes, profiling panel, cell-based, JC-1 fluorescence, 3T3-L1 adipocytes, 24 h, 100 nL compound (AID 1168); conditions: JC-1 mitochondrial fluorescence, higher = more signal, called active from +8 up or from −8 down
[8] = basal RPMI8226 mitochondrial membrane potential changes, profiling panel, cell-based, JC-1 fluorescence, 24 h, 100 nL compound (AID 1169); conditions: RPMI8226 myeloma, JC-1 mitochondrial potential fluorescence, higher = more signal
[9] = basal MM1S mitochondrial membrane potential changes, profiling panel, cell-based, JC-1 fluorescence, 24 h, 100 nL compound (AID 1170); conditions: higher = more signal
[10] = A549 lung cancer cell viability effects, profiling panel, resazurin fluorescence, 24 h, PK04 Diversity Set (AID 1171); conditions: higher = more signal, called active from +8 up or from −8 down
Note: test concentration not given here.

SMILES	z-score [1]	z-score [2]	z-score [3]	z-score [4]	z-score [5]	z-score [6]	z-score [7]	z-score [8]	z-score [9]	z-score [10]
CC(C)C[C@@H]1NC(=O)[C@@H]2C[C@H](C(=O)NCCCCN(C)C)[C@H](c3ccc(O)cc3)N2C1=O	-0.583	-0.339	-0.375	0.12	0.579	-1.26	-0.0811 (inactive)	-0.0507	0.218	0.408 (inactive)
C=C(CCCC)/C(=C/C[C@@H](OC(=O)c1ccncc1)c1ccc(CO)o1)c1cc(C(=O)OC)ccc1OC	1.25	-0.1	0.743	-2.63	-2.58	0.0818	-0.239 (inactive)	-0.812	-2.01	-0.269 (inactive)
C=C(C(=O)CC[C@@H](OC(=O)c1cccnc1)c1ccc(CO)o1)C(C)C	-0.628	0.153	-0.545	-1.06	-0.56	-1.3	0.0907 (inactive)	0.283	0.48	-0.297 (inactive)
C[N+](C)(C)CCCCNC(=O)[C@H]1C[C@H]2C(=O)N3CCC[C@H]3C(=O)N2[C@H]1c1ccc(O)cc1	-0.814	0.0179	-0.674	-0.642	-0.772	-1.1	-1.5 (inactive)	0.0553	-0.38	0.0558 (inactive)
C=CCOC(=O)[C@@H]1[C@H]2C(=O)O[C@H](c3ccccc3)[C@H](c3ccccc3)N2[C@H](c2ccc(OCCOC(=O)[C@H]3C[C@H]4C(=O)N[C@@H](CCCC[N+](C)(C)C)C(=O)N4[C@H]3c3cccc(OCCO)c3)cc2)[C@@]12C(=O)Nc1ccc(I)cc12	-0.299	0.194	-0.872	-0.135	0.437	-0.984	1.07 (inactive)	-0.742	-1.24	-0.166 (inactive)
NC(=O)NCC#Cc1ccc2c(c1)[C@]1(C(=O)N2)[C@H](c2ccc(O)cc2)N2[C@H](c3ccccc3)[C@H](c3ccccc3)OC(=O)[C@H]2[C@@H]1C(=O)N1CCN(c2ncccn2)CC1	0.719	0.464	-1.08	0.252	0.719	-1.83	-0.197 (inactive)	0.591	1.06	0.956 (inactive)
C=C(CCCC)/C(=C/C[C@H](OC(C)=O)c1ccc(CO)o1)c1cc(C(=O)OC)ccc1OC	-0.0865	1.03	-0.888	-2.21	-2.15	-0.854	-0.356 (inactive)	0.292	0.6	-0.684 (inactive)
O=C1OCCC=C[C@H]2OC34C=CCN(c5ccc6ccccc6c5)C(=O)[C@H]3N(CCCCCCO)C(=O)[C@@H]4C12 (stereo not given in full)	0.705	-0.488	0.461	1.1	0.734	1.3	0.0246 (inactive)	-0.00773	-0.456	0.866 (inactive)
CCN(CC)c1ccc(N2CC=CC34O[C@@H]5/C=C\CCCOC(=O)C5[C@H]3C(=O)N(CCCO)[C@@H]4C2=O)cc1 (stereo not given in full)	-0.13	0.275	0.616	0.794	-0.0911	0.472	-0.546 (inactive)	-0.0632	0.918	0.876 (inactive)
COc1ccc(C#Cc2ccc3c(c2)[C@]2(C(=O)N3)[C@H](c3ccc(OCCO)cc3)N3[C@H](c4ccccc4)[C@H](c4ccccc4)OC(=O)[C@H]3[C@@H]2C(=O)Nc2nc3ccccc3s2)cc1	1.47	0.292	0.891	-1.69	-1.37	-2.95	6.28 (inactive)	-1.3	-1.71	-1.23 (inactive)
Oc1ccc2cc[n+](Cc3cccc(OC(F)(F)F)c3)cc2c1	0.609	0.128	0.577	0.683	-0.592	0.303	0.339 (inactive)	0.593	-0.862	-1.81 (inactive)
CC(C)NC(=O)[C@@]1(c2ccc([N+](=O)[O-])cc2)CC(=O)N(C(C)C)[C@@H]1c1ccc(CO)cc1	1.19	0.63	0.959	0.385	1.38	0.763	0.481 (inactive)	-1.03	-0.228	-1.1 (inactive)
Cc1ccc(S(=O)(=O)N2CC(C(=O)O)=CCC2c2ccccc2)cc1 (stereo not given)	-0.901	0.324	-0.772	-0.249	-1.19	-0.644	-2.04 (inactive)	-0.25	1.53	-0.717 (inactive)
CCOC1=C2C(c3ccc(C)cc3)N(S(=O)(=O)c3ccc(C)cc3)CC2n2c(=O)n(-c3ccccc3)c(=O)n2C1 (stereo not given)	-0.943	-0.334	-0.422	-0.255	-0.546	1.53	0.497 (inactive)	0.709	-1.03	-0.629 (inactive)
C=CCC(OC(C)=O)[C@@H]1[C@@H](N(Cc2cc3ccccc3o2)C(=O)c2cccc3ccccc23)c2cc(OCCCO)ccc2N1C(=O)Cc1ccc2ccccc2c1 (stereo not given in full)	0.206	0.753	0.381	0.791	-1.08	2.07	-0.858 (inactive)	0.313	-0.963	-1.05 (inactive)
C=C[C@H](C)[C@H](OC(=O)Nc1ccc(OC)cc1)c1ccc(O)c2ccccc12	-0.697	0.256	-1.87	-2.98	-4.25	-3.3	-1 (inactive)	-1.03	-2.07	-0.232 (inactive)
Cc1ccccc1/C=C/C=O	1.59	-0.345	0.93	-0.499	0.0415	1.65	1.39 (inactive)	0.426	-0.962	-0.122 (inactive)
O=C1C2C=CC(C(O)C3CC=CCC3)N(n3cnnc3)C2C(=O)N1Cc1ccccc1 (stereo not given)	-0.563	-0.801	0.253	-0.379	-0.255	-0.937	-0.132 (inactive)	0.46	-0.109	-0.62 (inactive)
COc1ccccc1CN1C(=O)c2ccccc2[C@](Cc2ccccc2I)(C(=O)NC2CC2)[C@@H]1c1ccc(CO)cc1	-0.741	-0.475	-0.468	-0.664	-1.54	1.32	0.424 (inactive)	-1.04	-0.508	-0.264 (inactive)
COCCOC(=O)N1C(=O)[C@@]2(c3ccccc31)[C@H](C(=O)N1CCCCCCC1)[C@H]1C(=O)O[C@H](c3ccccc3)[C@H](c3ccccc3)N1[C@@H]2c1ccccc1OCCO	-0.501	0.293	0.603	-0.252	-1.84	-0.114	-0.226 (inactive)	-1.1	-1.04	-0.467 (inactive)
C[C@]1(C(=O)NCC(F)(F)F)c2ccccc2C(=O)N(Cc2cc(F)cc(C(F)(F)F)c2)[C@H]1c1ccc(CO)cc1	-0.493	1.63	-0.357	-0.74	-0.308	0.951	-0.449 (inactive)	-0.494	0.206	-0.557 (inactive)
COc1ccc([Si](C)(C)[C@H]2[C@H](CC(=O)N3CCC[C@H]3CO)O[C@@]3(C(=O)N(Cc4cccc(N5CCC5=O)c4)c4ccccc43)[C@@H]2C)cc1	-0.246	1.57	-0.108	-2.2	-4.11	3.25	-0.457 (inactive)	-1.14	0.619	-1.2 (inactive)

— PubChem BioAssay
